Assay outcomes from PubChem BioAssay.
Anthrax LF prot: inhibitors of Bacillus anthracis lethal factor protease | P15917 | multiplex microsphere protease cleavage assay, LF | inhibition, % at 10 µM | hit rate 0.12% among 360,000; further: plate controls were buffer without enzyme for full effect and enzyme alone for no effect
BoNT-A LC inh2: inhibitors of Botulinum neurotoxin A light chain protease; multiplex microsphere protease substrate cleavage, flow cytometry; inhibition, % at 10 µM; hit rate 0.17% among 360,000; AID 588499; further: plate controls were buffer without enzyme for full effect and enzyme alone for no effect
Bead autofluor: compound fluorescence in toxin protease inhibitor counterscreen; compound autofluorescence counterscreen, microsphere flow cytometry; hits give high values; fluorescence intensity (no concentration beside the values); hit rate 3.1% among 360,000; AID 624483; in the data active means fluorescence intensity above about 16000; inconclusive means no clear call, values can overlap the other calls
SSB-PriA inh: K. pneumoniae PriA-SSBct interaction inhibition. AID 1272365. hit rate 0.6% among 430,000. inhibition, % at 33 µM. AlphaScreen SSBct-PriA binding, biotinylated peptide; in the data active means inhibition mostly above about 37%, no sharp cut-off; inactive means mostly below about 20%;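 further: plate controls were negative control peptide for no effect and reference peptide for full effect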
MazF activator: increases E. coli MazEF RNase cleavage of RNA. FAM/BHQ RNA-DNA oligo cleavage fluorescence, 5 h. activation, % at 20 µM. hit rate 0.32% among 350,000. AID 504720; in the data active means activation above about 50%
BoNT-F LC inh: BoNT F light chain protease inhibition. Multiplex microsphere protease cleavage assay, flow cytometry. inhibition, % at 10 µM. hit rate 0.22% among 360,000. AID 588497; in the data active means inhibition above about 35%, passing the limit was not always enough; inconclusive means no clear call, values can overlap the other calls; further: plate controls were buffer without enzyme for full effect and enzyme alone for no effect
* marks the source's active call; other numbers are inactive results; ? = inconclusive; . = no result given. Sampled rows, rich in hits. Any-hit rate of the full collection: about 3.3%. Unless noted, no stated cut-off is given here; in the data, active means inhibition above about 30%; inconclusive means no clear call, values can overlap the other calls; inactive means below that.

SMILES	Anthrax LF prot	BoNT-A LC inh2	Bead autofluor	SSB-PriA inh	MazF activator	BoNT-F LC inh
O=S(=O)(c1ccc(Cl)cc1)N1CCN=C1SCc1cccc(Cl)c1	0	0	2120	101*	2	-4
Cc1ccc(C2C(=O)N(C3CCCC3)CC(=O)N2C2CCCCC2)cc1 (configuration not stated)	-4	2	18594*	0	1	0
CCn1c2ccccc2c2nnc(SCC(=O)c3ccccc3)nc21	-4	1	8467	-7	7	7
Cc1ccc2oc3c(c(=O)c2c1)C(c1cccc(Br)c1)N(Cc1ccco1)C3=O (configuration not stated)	-5	3	18391*	-12	12	0
Oc1ccc(C=NNc2ccccn2)c(O)c1	-4	0	4090	95*	8	-6
CCN(c1cccc(C)c1)C(C(=O)Nc1ccc(OC)cc1)c1cc2c(cc1[N+](=O)[O-])OCO2 (configuration not stated)	2	1	8370	40*	7	2
C=CCn1c(N)c(C(=O)OCC)sc1=S	4	-1	9816	1	2	-14
Cc1ccc(-n2ncc3c(=O)n(NC(=O)Cc4ccc(-c5ccccc5)cc4)cnc32)cc1C	.	.	.	6	.	.
COc1cc(CN2CCC(C(=O)N3CCN(c4ccccc4F)CC3)CC2)cc(OC)c1OC	-2	-1	16517*	-11	4	-3
COc1ccc2c(C)cc(SCC#N)nc2c1	-2	2	16543*	-23	11	-3
O=c1c2ccccc2c2ccccc2c(=O)n1-c1cc(C(F)(F)F)ccc1Cl	.	.	.	-4	.	.
O=C(CSc1ccccn1)N1CCN(c2ccccc2)CC1	-2	-3	16913*	1	3	-2
COc1cc(/C=N/N2CCN(Cc3ccc(Cl)cc3)CC2)ccc1OC(C)=O	-13	0	3893	.	4	?
Cc1ccc(C)c(N2CCN(S(=O)(=O)CCN3C(=O)CCCC3=O)CC2)c1	.	.	.	-15	.	.
Cc1cc(Cl)c(S(=O)(=O)NC(C(=O)O)c2ccccc2)cc1OCC(N)=O (configuration not stated)	-3	0	3299	-9	7	-12
COC(=O)c1cccc(S(=O)(=O)N(Cc2ccco2)Cc2cc3ccc(OC)cc3[nH]c2=O)c1	-1	-4	24753*	2	6	-4
C=CCNc1nc(Cl)nc(Nc2cc(Cl)ccc2OC)n1	-13	1	4088	-3	58*	13
CN1C(=O)C(C)(C)COc2ccc(NS(=O)(=O)c3cccc4ccccc34)cc21	.	.	.	-15	.	.
c1ccc(Cn2nnc3c(N4CCCC4)ncnc32)cc1	0	-1	16477*	-8	-3	-4
CCc1ccc(S(=O)(=O)NCCCn2nc(-c3ccc(Cl)cc3)ccc2=O)s1	.	.	.	-6	.	.
CC(C)C(=O)Nc1ccc(S(=O)(=O)NCCc2ccc(N3CCCC3)cc2)cc1	.	.	.	-4	.	.
O=C(O)CC(C(=O)Nc1ccc(Cl)c(Cl)c1)C1CCCO1 (configuration not stated)	-6	0	11218	-6	-3	2
CC1(C)NC(=O)N(CCOc2cccc(Cl)c2Cl)C1=O	2	1	10610	-17	-6	4
CCS(=O)(=O)N1CCN(c2ccccn2)CC1	-1	-6	26268*	-12	6	-12
CCOC(=O)CNc1ccc(C(=O)OCC)cc1[N+](=O)[O-]	-1	-1	2073	-3	7	-11
SMILES	Anthrax LF prot	BoNT-A LC inh2	Bead autofluor	SSB-PriA inh	MazF activator	BoNT-F LC inh
Cc1cc(C(=O)Nc2nnc(-c3ccc4c(c3)OCCO4)o2)n(C)n1	.	.	.	2	.	.
Cc1cc(N)nc(Nc2ccc(C(N)=O)cc2)n1	.	.	.	-6	.	.
CN1c2ccccc2C(C)(C)C12C=Cc1cc(O)ccc1O2 (configuration not stated)	-8	0	7800	39*	18	-18
O=C(NCc1ccco1)c1cc(-c2ccc(F)cc2)on1	-8	3	22220*	-5	0	1
Cc1ccc2nc(N(Cc3cccnc3)C(=O)Cc3cccc4ccccc34)sc2c1	.	.	.	6	.	.
Cc1ccc(N2C(=O)C(Cc3ccccc3C)S/C2=C(\C#N)C(=O)NCc2ccco2)cc1 (configuration not stated)	.	.	.	3	.	.
COc1ccc2nc(SCC(=O)N3CC(=O)Nc4ccccc43)c(C#N)cc2c1	5	8	3506	-9	58*	14
CCN1/C(=C/c2ccc3cc(C)ccc3[n+]2CC)Sc2cc(C)c(C)cc21	-62	49*	8339	40	71*	-93
CN(C)c1ccc(/C=C(\C#N)C(=O)Nc2nc3c(s2)CCN(Cc2ccccc2)C3)cc1	8	16	10915	-24	-268	58*
COc1cc2nc(NC(=O)c3ccccc3)[nH]c(=O)c2cc1OC	2	-1	4386	3	-1	-10
COc1ccc(S(=O)(=O)Nc2ccccc2C(=O)N2CCOCC2)cc1F	0	2	5166	-10	-2	2
COc1ccc(-c2nc(CSc3nc4ccccc4c(=O)n3Cc3ccco3)c(C)o2)cc1	.	.	.	-14	.	.
CNC(=O)COC(=O)c1ccc(NS(=O)(=O)c2ccc3c(c2)OCCO3)cc1	0	5	3442	-4	8	43*
O=C(Nc1ccon1)c1ccc(N2CCCCC2)c([N+](=O)[O-])c1	1	1	2175	2	-7	1
O=C(NCc1ccc(Cl)cc1)c1noc2c1CCCC2	-6	-1	8038	-12	14	-4
Cn1c(=O)c(=O)n(C)c2cc(S(=O)(=O)N3CCCCC3)ccc21	-1	0	23051*	-1	7	-1
COCCCNC(=S)NNC(=O)c1ccccc1Br	4	-1	4816	-19	-6	2
Cc1ccc(C=NNC(=O)c2ccc(-c3ccccc3)cc2)o1	.	.	.	5	.	.
Cc1nnsc1C(=O)Nc1ccc(Cl)c([N+](=O)[O-])c1	.	.	.	6	.	.
CC(C)N1CCN(Cc2cc3c(cc2Cl)OCO3)CC1CCO (configuration not stated)	4	0	4327	-3	83*	-4
O=S1(=O)CCC(NS(=O)(=O)/C=C/c2ccccc2)C1 (configuration not stated)	0	1	22642*	0	4	0
C1=C(CCNCc2ccccc2)CCCC1	-2	?	23029*	-5	11	-5
Cn1c(SCC(=O)n2c3c(c4ccccc42)CCCC3)nnc1-c1ccccc1	-1	0	22437*	6	5	-1
CCCCCCC(=O)N(O)C1CC(=O)N(c2ccc(C)cc2)C1=O (configuration not stated)	-53	30*	2106	-6	-3	0
Cc1ccccc1CCC(=O)N1C2CCC1CC(S(=O)(=O)c1ccccc1)C2 (configuration not stated)	.	.	.	-4	.	.
C=CCNc1nc(-c2ccccc2)nc(-n2ccnc2)n1	0	5	18305*	-3	7	8
O=C(NC1CCC(Oc2ccccn2)CC1)[C@H]1CCOC1 (some centres not stated)	.	.	.	3	.	.
COc1ccc(-c2cnc(SCC(=O)Nc3nc(C)cs3)n2Cc2ccco2)cc1	.	.	.	30*	.	.
Cc1ccc(-n2c(N)c(C(=O)N3CCN(C)CC3)sc2=S)cc1	-3	-1	21266*	0	7	-2
Cn1nc(CC(=O)NC2CCCCC2)c2ccccc2c1=O	-2	-2	23933*	-8	1	-3
